VACV Venus inh: inhibitors of vaccinia virus (Venus reporter). Vaccinia virus Venus reporter expression, fluorescence. Potency, µM (highest dose often 36.5 µM), inactives show at the top dose activity change, negative = inhibition, usual class: inhibitors. 330,000 tested, 0.46% active. AID 720580; calls by dose curve; tested in A549 cells; further: potency means the concentration at half of the fitted maximal effect; nearly all actives have a fitted effect of over 30% in size
Marburg entry inh: Marburg virus entry inhibition; 300,000 tested, 1.8% active; Potency, µM (series often up to 37.8 µM), for inactives: top-dose activity change, negative = inhibition, usual class: inhibitors; Marburg virus pseudotyped entry inhibition, cell reporter; AID 540276; calls by dose curve; tested in HEK293 cells; further: potency means the concentration at half of the fitted maximal effect
VACV mCherry inh: inhibitors of vaccinia virus infection (mCherry reporter signal) | Vaccinia virus mCherry reporter infection, fluorescence | Potency, µM (doses to about 36.5 µM), without a hit: at the highest dose activity change, negative = inhibition, usual class: inhibitors | 310,000 tested, 0.63% active; calls by dose curve; tested in A549 cells; further: potency means the concentration at half of the fitted maximal effect; nearly all actives have a fitted effect of over 35% in size
HCV inhibitor: inhibitors of hepatitis C virus infection; Huh7.5.1 HCVcc-Cre infection, luciferase reporter, 44 h; Potency, µM (doses to about 41.8 µM), without a hit: top-dose activity change, negative = inhibition, most hits filed as inhibitors; 340,000 tested, 3.4% active; AID 651820; active means well fitted inhibition curve with a large enough effect; inconclusive means small, poorly fitted or top-dose-only effect, or another doubt; inactive means no such curve, though single readings can be large or run the other way; further: potency means the concentration at half of the fitted maximal effect
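Luciferase read-out (15 sec integration) after a 15 min room-temperature substrate step quantifies HCVcc-Cre infection. Cells, 1,000 per well, had compound added 4 h post-plating, then virus at ~0.5 moi, and were cultured 44 h.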
HCMV inh: human cytomegalovirus inhibition; activity change, negative = inhibition, % at 57.5 µM; 410,000 tested, 4.5% active; HFF cells, HCMV-luciferase reporter, 72 h; active compounds read low; in the data active means activity change below about -60%; inconclusive means no clear call, values can overlap the other calls; inactive means above about -39%
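Steps: HFFs plated, 16 h 37C; compounds added; HCMV-luciferase added to MOI 1 PFU/cell; 72 h 37C; OneGlo reagent, 5 min room temperature; luminescence read, normalized to controls.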
LASV entry inh: Lassa virus entry inhibition; Potency, µM (highest dose often 37.9 µM), for the others: top-dose activity change, negative = inhibition, usual class: inhibitors; AID 540256; Lassa virus pseudotype entry inhibition, cell reporter; 300,000 tested, 1.2% active; calls by dose curve; tested in HEK293 cells; further: potency means the concentration at half of the fitted maximal effect; nearly all actives have a fitted effect of over 50% in size
Starred values were filed as active, the others as inactive; i = inactive; ? = inconclusive; / = no result shown; [ ] = dose if it differs, or a comment. Sampled rows, rich in hits. Any-hit rate of the full collection: about 7.8%. On the % scale 0 is the no-effect control and ±100 the full control effect.

SMILES	VACV Venus inh	Marburg entry inh	VACV mCherry inh	HCV inhibitor	HCMV inh	LASV entry inh
COc1ccc(C(=O)N(C)Cc2ccccc2F)cc1S(=O)(=O)N1CCCC1	/	/	/	6%	-29	/
Cc1ccc(C(=O)n2c(N)nc3ccccc32)cc1	?	7.9µM*	-4%	3%	?	?
CC1CN(C(=O)CSc2nc(-c3ccccc3)cs2)CC(C)O1 (stereo not given)	-12%	?	/	23%	?	-14%
O=C(c1cnn2c(C(F)F)cc(C3CC3)nc12)N1CCc2ccccc2C1	-24%	?	/	8.9µM*	19	?
CCCn1c(C(=O)OC)cc2c1ccn2-c1ccc(F)cc1	/	0%	/	32µM*	-11	-5%
COc1cc([C@@H]2c3cc4c(cc3C(O[C@@H]3O[C@@H]5COC(c6cccs6)O[C@H]5[C@H](O)[C@H]3O)C3COC(=O)[C@@H]32)OCO4)cc(OC)c1O (stereo not given in full)	?	/	2µM*	/	/	/
CCC(Sc1ncnc2sc3c(c12)CCCC3)C(=O)OCC(C)C (stereo not given)	12%	3%[46.1 µM]	1%	/	-5	-1%[46.1 µM]
CCOc1ccccc1NC(=O)c1ccc(OCC)c([N+](=O)[O-])c1	-10%	15%	i	-24%	-65*	14%
CCOC(=O)C1=C(CCl)NC(=O)N(C(C)=O)C1c1ccccc1 (stereo not given)	/	-22%[14.2 µM]	/	/	/	?
Cc1cccc(-c2nnc3n2N=C(c2ccccc2Br)CS3)c1	-21%	?	-24%	?	-83*	?
O=C(c1ccc(Cl)c(S(=O)(=O)N2CCCCCC2)c1)N1CCCCC1	/	/	/	-12%	9	/
CCc1cc(N2CCOCC2)cc2c1[nH]c1ccccc12	/	-3%	/	7.1µM*	5	2%
Cc1cccc(C(=O)NC(NCCc2ccccc2)C(Cl)(Cl)Cl)c1 (stereo not given)	-11%	?	-11%	-21%	-71*	?
O=C(Nc1nc2ccccc2s1)c1cnccn1	-15%	6.5µM*	-13%	-12%	126	?
CSc1ccc(CN(C)CC(=O)NCc2ccccc2)cc1	-15%	-1%[46.1 µM]	-4%	-11%	-63*	?
COC(=O)C1=C(c2ccccc2)c2ccccc2S(=O)(=O)N1CC(=O)Nc1ccccc1Cl	-13%	?	-24%	/	-11	-22%[46.1 µM]
COc1cc2c(cc1NC(=O)CSc1ccc(C)cc1)oc1ccccc12	/	?	/	10µM*	20	2%
Cc1[nH]nc(C(F)(F)F)c1N=NN1CCOCC1	?	?	?	16µM*	-11	?
O=C(N/N=C/c1ccc2c(c1)OCO2)c1ccc(NC(=O)c2ccc(F)cc2)cc1	-9%	-13%[46.1 µM]	?	-21%	-86*	3%[46.1 µM]
CCOc1ccccc1C1CC(=O)Nc2cc(C)c(C)cc21 (stereo not given)	/	/	/	?	-19	/
CCC[C@H]1COCCS(=O)(=O)N1Cc1cccc(F)c1	-18%	/	-6%	/	/	/
O=C(Nc1ccc(-c2nc3cccnc3s2)cc1)c1ccco1	?	/	i	?	42	/
Nc1[nH]c(=S)[nH]c(=O)c1N=O	7%	/	13%	/	/	/
NC(=O)c1ccccc1NC(=O)C1CCCN(c2ncnc3onc(-c4ccc(F)cc4)c23)C1 (stereo not given)	-14%	/	-15%	/	-5	8%[46.1 µM]
Cc1ccc(CN2[C@@H](CC3CCCCC3)COCCS2(=O)=O)cc1	-20%	/	-4%	-4%	-70*	/
SMILES	VACV Venus inh	Marburg entry inh	VACV mCherry inh	HCV inhibitor	HCMV inh	LASV entry inh
O=C(Nc1ccc2c(c1)CN(Cc1ccc(CO)o1)CC2)c1ccc(C(F)(F)F)cc1	-18%	?	?	11µM*	?	?
CC1=C(C)/C(=N\OS(=O)(=O)c2ccc(C)cc2)C=CC1=O	-15%	1.4µM*	-8%	?	-86*	6.3µM*
COc1ccc(F)cc1S(=O)(=O)N1CCC(C(N)=O)CC1	13µM*	-5%[46.1 µM]	?	35%	-15	-15%
Cc1cc(C)c2nccc(/C=C/c3ccc(N(C)C)cc3)c2c1	-10%	/	-22%	/	/	/
CCOc1ccccc1N1CCN(CC(=O)Nc2ccnn2C2CCCC2)CC1	/	/	/	13µM*	-14	/
COc1ccc(OC)c(Nc2nc(N)nc(CCl)n2)c1	0%[7.34 µM]	-27%[46.1 µM]	-8%[7.34 µM]	4µM*	-99*	?
Cn1cnc(S(=O)(=O)N2CCC(C(=O)Nc3ccc(OC(F)(F)F)cc3)CC2)c1	-20%	/	i	/	-60*	18%[46.1 µM]
O=C(COC(=O)c1ccc2[nH]c3c(c2c1)CCCC3)Nc1ccccc1	0%	-15%	-11%	13µM*	2	?
Cc1cc(Cl)c(S(N)(=O)=O)cc1OCC(=O)NC1CCCCC1	-7%	?	-12%	19%	-14	14%
Cc1c(C(=O)NCc2cccnc2)sc2nc(-c3ccc(F)cc3)cn12	?	/	?	11µM*	-22	/
FC(F)(F)c1cccc(N2CCN(Cc3nnc(-c4ccc5c(c4)OCO5)o3)CC2)c1	-6%	-8%[46.1 µM]	-5%	/	1	-3%[46.1 µM]
CCn1c(O)c(N=NC(=O)CNC(=O)c2ccco2)c2ccccc21	?	/	-23%	-6%	-62*	/
O=C(Nc1cccc(Cl)c1)c1ccc2c(c1)SC1=NS(=O)(=O)CCN12	-19%	?	?	-23%	-79*	?
COc1ccc(NC(=O)Cn2c(SCc3ccc(C)cc3)nc3cccnc32)cc1OC	-23%	/	-27%	/	-33	?
CCc1cc(C(=O)NCC2Cc3cccc(-c4ccc(C(=O)OC)cn4)c3O2)no1 (stereo not given)	-2%	/	-15%	/	/	/
Cc1ccccc1CN1C(=O)c2ccccc2Sc2ccc(C(=O)NC3CCCC3)cc21	-11%	/	-9%	/	-4	-23%[46.1 µM]
CC(C)NC(=O)CN1C(=O)c2cccnc2Sc2ccccc21	-6%	/	1%	/	11	20%[46.1 µM]
CN(C)CCCCOc1ccccc1-c1ccccc1	/	13µM*	/	0%	9	?
CCCc1sc(N/N=C/c2ccccn2)nc1-c1ccc(F)cc1	?	?	11µM*	?	/	?
CCOc1ccccc1CNCc1c(C(=O)O)n(Cc2ccc(F)cc2)c2cc(C)ccc12	?	/	?	/	11	?
Cc1ccnc(NC(=O)C2CCN(S(=O)(=O)c3ccc4c(c3)CC(C)N4C(=O)C3CCC3)CC2)c1 (stereo not given)	-30%	?	-2%	?	?	?
Cc1cc(C)c2sc(N(CCCN(C)C)C(=O)c3ccc(S(=O)(=O)N(C)C4CCCCC4)cc3)nc2c1	13µM*	?	14µM*	10µM*	-5	?

Screening results deposited in PubChem BioAssay by National Center for Advancing Translational Sciences (NCATS).
